TDP1 block = inhibitors of human tyrosyl-DNA phosphodiesterase TDP1; recombinant TDP1, AlphaScreen DNA substrate cleavage; Potency, µM (doses to about 130 µM), most hits filed as inhibitors; hit rate 0.28% among 350,000; further: nearly all actives have a fitted effect of over 40% in size
Target sequence (Q9NUW8 whole entry, looked up): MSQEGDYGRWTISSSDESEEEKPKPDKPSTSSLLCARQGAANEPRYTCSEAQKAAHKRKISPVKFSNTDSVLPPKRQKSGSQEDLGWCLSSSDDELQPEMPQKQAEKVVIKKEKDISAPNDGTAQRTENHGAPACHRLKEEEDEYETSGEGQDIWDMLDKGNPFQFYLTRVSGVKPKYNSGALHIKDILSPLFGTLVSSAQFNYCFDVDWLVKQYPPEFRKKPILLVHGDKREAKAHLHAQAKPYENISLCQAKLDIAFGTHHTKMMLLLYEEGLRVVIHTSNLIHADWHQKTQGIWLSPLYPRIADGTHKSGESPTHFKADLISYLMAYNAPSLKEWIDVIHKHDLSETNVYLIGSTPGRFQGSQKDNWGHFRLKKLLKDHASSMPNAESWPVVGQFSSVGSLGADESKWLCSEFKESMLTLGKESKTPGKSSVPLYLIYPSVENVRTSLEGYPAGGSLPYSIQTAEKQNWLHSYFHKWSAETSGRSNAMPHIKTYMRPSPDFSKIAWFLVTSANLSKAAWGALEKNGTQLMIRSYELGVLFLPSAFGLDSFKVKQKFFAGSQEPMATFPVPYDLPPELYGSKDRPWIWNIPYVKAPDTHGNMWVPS
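Compounds were preincubated with Tdp1 (1 nM final) for 15 min at room temperature before substrate (15 nM final) started a 5 min reaction; beads (10 ug/ml final) were then added for 10 min before AlphaScreen detection.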
TDP1 cell CPT = growth inhibition of DT40 Tdp1-/-;hTDP1 cells with camptothecin (screen for TDP1 inhibitors). AID 686979. Potency, µM (doses to about 46.2 µM), usual class: inhibitors. hit rate 12% among 420,000. chicken DT40 Tdp1-/-;hTDP1 cells + 20 nM CPT, ATP luminescence, 48 h; further: nearly all actives have a fitted effect of over 55% in size
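Cell growth measured by CellTiter-Glo luminescence after a minimum 48 h, 37 C compound exposure with 20 nM CPT in Tdp1-knockout DT40 cells stably expressing hTDP1, seeded 400/well; qHTS titration format.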
ClpP mod = qHTS Assay for Activators of ClpP; AID 651965, 2013; purified B. subtilis ClpP, FRET peptide cleavage, 20 min; hit rate 1.9% among 340,000; ATP-dependent Clp protease proteolytic subunit (Bacillus subtilis (strain 168)), P80244; Potency, µM (highest dose often 57.5 µM); active means well fitted falling curve with a large enough effect; inconclusive means small, poorly fitted or top-dose-only effect; inactive means no such curve, though single readings can be large or run the other way; further: the source files actives as falling curves though it sought activators and does not explain the sign; nearly all actives have a fitted effect of over 65% in size
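Buffer: 100 mM Tris/HCl pH8, 100 mM KCl, 0.05% low protease BSA, 2.5% glycerol, 0.01% Tween-20. ClpP 10 microg/mL final; 20 min RT; delta FRET normalized to ADEP and DMSO controls.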
DT40 TDP1 no CPT = qHTS for Inhibitors of human tyrosyl-DNA phosphodiesterase 1 (TDP1): qHTS in cells in absence of CPT; DT40 Tdp1-/- hTDP1 cells, no CPT, ATP luminescence, 48 h; Potency, µM (highest dose often 46.2 µM), hits mostly inhibitors; hit rate 15% among 420,000; further: nearly all actives have a fitted effect of over 55% in size
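Growth kinetics read by CellTiter-Glo luminescence after ≥48 hr at 37 °C. Cells: DT40 Tdp1-/- stably carrying human TDP1, 400 per well, compound exposure in the absence of CPT (DMSO vehicle).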
A number is an active result; . = inactive; ? = inconclusive; / = no result shown; [ ] = dose if it differs, or a comment. This is a sample that favours compounds with a hit; in the whole collection about 17% have one here. Unless noted, the call rests on the fitted dose curve; in most records, active means well fitted curve in the direction sought with a large enough effect; inconclusive means small, poorly fitted or top-dose-only effect, or another doubt; inactive means no such curve, though single readings can be large; an effect the other way counts as inactive or inconclusive.

SMILES	TDP1 block	TDP1 cell CPT	ClpP mod	DT40 TDP1 no CPT
CC(C)(C)n1ncc2c(=O)n(CC(=O)Nc3ccccc3)cnc21	.	.	.	.
Cc1ccc(NS(=O)(=O)c2ccc3c(c2)n(C)c(=O)n3C)cc1	/	?	.	.
O=C(CSc1nc2ccccc2n1CCc1ccccc1)c1ccc(O)c(O)c1	/	12µM	.	16µM
CCCCSCCCNC(=O)c1cn(CC)c2ccc(S(=O)(=O)N(C)C3CCCCC3)cc2c1=O	.	?	.	16.4µM
COc1cccc(Cn2nnc(C(=O)Nc3cc(Cl)ccc3OC)c2N)c1	.	23µM	?	16µM
COC(=O)C1C=CC(OC2OC(COC(C)=O)C(OC(C)=O)C(OC(C)=O)C2OC(C)=O)n2c(=O)n(-c3ccccc3)c(=O)n21 (stereo not drawn)	/	0.731µM	.	0.82µM
CC(NC(=O)c1cccs1)C1CCCO1 (stereo not drawn)	.	.	28µM	.
Cc1noc(C)c1S(=O)(=O)N(C)C[C@H]1Oc2ccc(NC(=O)CCC(F)(F)F)cc2C(=O)N([C@H](C)CO)C[C@@H]1C	.	.	.	.
O=S(=O)(c1cccc(Cn2nnc(-c3ccccc3)n2)c1)N1CCOCC1	.	23µM	.	21µM
CN(C)c1ccc(C(CNC(=O)c2ccc(-c3ccccc3)cc2)N2CCOCC2)cc1 (stereo not drawn)	.	/	/	/
N#Cc1c(-c2ccccc2)nc(SCC(=O)Nc2ccc(OC(F)(F)Cl)cc2)[nH]c1=O	/	?	.	.
CC(C)Cc1nc(N2CCCCC2)c(C#N)c2c1CCC2	.	.	35µM	.
O=C1c2cccc3cccc(c23)C(=O)N1OS(=O)(=O)c1ccc(Br)cc1	.	?	/	10µM
Cc1ccc(-n2ncc3c(N4CCCCCC4)ncnc32)cc1	.	?	?	?
COCCNC(=O)CN(Cc1ccc(F)cc1)C(=O)CCC(=O)Nc1nccs1	.	.	/	.
CCCOc1ccc(/C=N/Nc2cccc([N+](=O)[O-])c2)c(O)c1	.	?	.	?
COCCn1c(SC(C)C(=O)Nc2ccc(N3CCOCC3)cc2)nnc1-c1ccncc1 (stereo not drawn)	/	.	.	.
CN1C=CC(=C2C(=O)c3ccccc3C2=O)C=C1	.	/	/	/
CC(C)n1c(/N=C/c2ccccc2O)nc2ccccc21	.	.	.	.
Cc1cnc2c3c(cc(Cl)c2c1)-c1ccccc1S(=O)(=O)N3	.	/	/	/
Cc1ccc(S(=O)(=O)N2C[C@@H]3[C@H]4CC[C@H](C4)[C@@H]3[C@@H](C)[C@@H]2c2ccn([Si](C(C)C)(C(C)C)C(C)C)c2)cc1	/	?	.	23µM
COc1cccc(-c2nc(S(=O)(=O)c3ccc(Cl)cc3)c(NCc3ccccc3)o2)c1	.	?	.	?
COC(=O)[C@]1(C)N[C@H](CN(C)S(=O)(=O)c2ccccc2)[C@@H]2C(=O)N(Cc3ccccc3)C(=O)[C@@H]21	.	.	.	.
NC(N)=NC(=O)c1nc(Cl)c(N2CCCCCC2)nc1N	.	7.08µM	.	7.08µM
Cc1ccc(NS(=O)(=O)c2ccc3c(c2)NC(=O)C(C)C(=O)N3)cc1C (stereo not drawn)	/	?	.	18µM
SMILES	TDP1 block	TDP1 cell CPT	ClpP mod	DT40 TDP1 no CPT
N#Cc1c(N)n(CCc2ccc(F)cc2)c2nc3ccccc3nc12	.	?	32µM	?
COc1ccccc1C(=O)NCc1ccc2c(c1)CCN2C(=O)c1cccc(C)c1	.	?	.	?
CCN(CC)S(=O)(=O)c1ccc(/C=C/C(=O)OCC(=O)NCc2ccco2)cc1	/	9.2µM	.	?
Fc1ccc(Cn2nnnc2C(c2cccs2)N2CCN(C3CCCCC3)CC2)cc1 (stereo not drawn)	.	15µM	.	16µM
Cc1cccc(-n2c(=O)c3c(c4cc(C)ccc4n3C)n(Cc3ccccc3F)c2=O)c1	.	.	?	?
CN(C)c1ccc(N=Cc2nc(-c3ccccc3)oc2OC(=O)c2ccccc2)cc1	.	18.4µM	?	23.1µM
COc1ccc(C(=O)Nc2sc(C)c(C)c2CN2CC(C)OC(C)C2)cc1 (stereo not drawn)	.	.	.	?
CC(C)c1ccc(-c2c(C#N)c(N)nc(SCC(=O)N3CCCCC3)c2C#N)cc1	.	9.2µM	.	?
O=C(CCC(=O)N1CCSc2ccccc21)NCCc1ccccc1	/	.	.	.
COc1ccc(CNC(=O)c2c3c(nc4ccccc24)C(=O)N(C2CCCCC2)C3)cc1	.	12µM	.	15µM
Nc1nnnn1CC(=O)N/N=C/c1cc([N+](=O)[O-])ccc1O	.	.	/	.
CCOC(=O)C1CCN(c2nc(-c3ccccc3)nc3c2oc2ccccc23)CC1	.	.	32µM	?
c1cnc2ccc(-c3ccc4ncccc4c3)cc2c1	/	?	/	4.11µM
Cc1ccc(NS(=O)(=O)c2csc(C(N)=O)c2)cc1C	/	?	.	21µM
COC(=O)c1cccc(C(=O)NCc2nc(-c3cccc(NC(=O)c4ccoc4C)c3)oc2C)c1	/	.[9.04 µM]	/	21µM
Cc1ccc(OC(C)C(=O)Nc2nonc2-c2ccc(Br)cc2)cc1C (stereo not drawn)	.	?	.	18.4µM
Cc1cc(C)nc(Nc2ccc(O)cc2)n1	/	.	.	.
CSc1nc(C(=O)NCc2nc(-c3cccc(NC(=O)c4ccccn4)c3)oc2C)cs1	/	.[9.04 µM]	/	?
O=C(c1cc(S(=O)(=O)N2CCOCC2)ccc1F)N1CCCc2ccccc21	.	?	.	?
CC1=C(C(=O)N(C)C)CC(CC(=O)NC2CC2)C(=O)N1Cc1ccccc1 (stereo not drawn)	/	.	.	.
CC1=NN(C(N)=S)C(=O)C1N=Nc1ccc(Br)cc1 (stereo not drawn)	.	21µM	.	?
COc1cc(OC)cc(-c2cc3ccccc3c(=O)o2)c1	.	?	28µM	?
CC(C)OC(=O)CSc1nnc2c3ccccc3n(C)c2n1	.	.	.	.
COC(=O)c1ccc(C(=O)OC)c(NC(=O)N2c3ccccc3Sc3ccccc32)c1	.	?	.	?
COc1ccc(-c2cc(C(C)=O)c(C)n2CCC(=O)NC2CCCCC2)cc1	.	23µM	.	?
COc1cc(-c2nc(Cn3nnc(C(=O)Nc4ccc(C)cc4C)c3C)c(C)o2)cc(OC)c1OC	.	?	.	21µM
CC(=O)NC(c1ccc2ccccc2c1)c1ccc2cccnc2c1O (stereo not drawn)	/	3.3µM	/	4.6µM

Screening data (PubChem BioAssay)
